# Experimental data: PubChem BioAssay (NCI)
# The panel holds about 83,000 compounds, 20% with a hit somewhere; the sample as a whole holds those more often.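 Interpretation: 100, growth as untreated; towards 0, rising growth inhibition; 0, no net growth; 0 to -100, cell death. Compounds scoring below 10 were considered active.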 Values without a mark were called inactive. Active and inactive are the calls of the source.
# Tested on: LOX IMVI melanoma
# Assay: NCI-60 one-dose screen, 48 h (100 = growth as untreated, 0 = no growth, -100 = all killed)
# Details: 10 µM unless noted
row,Compound,growth
1,COc1ccc(Sc2ccc3[nH]c(=O)nc(N)c3c2)cc1,99.7%
2,CCN1C(=O)C2(Nc3ccccc3S2)c2cc(C)ccc21 (stereo not given),103%
3,CCOC(=O)c1cn2c3c(cc(F)cc3c1=O)C(CC)c1ccccc1C2 (stereo not given),84.9%
4,Cc1nn(CC(=O)O)c2c1C(=O)CC(C)(C)C2,107%
5,O=C1/C(=C/c2ccc(Oc3ccccc3)cc2)N=C(c2ccccc2)N1CCc1cccs1,62.1%
6,COc1cccc(C2C3=C(COC3=O)N(CCO)c3cc4c(cc32)OCO4)c1 (stereo not given),53.8%
7,COc1ccc2c(c1)c(=O)oc1c(C)c(OCC(C)=O)ccc12,94.7%
8,CC1=C(C/C=C(\C)CCC[C@H](C)CCC[C@H](C)CCCC(C)C)C(=O)c2ccccc2C1=O,96.4%
9,O=S(=O)(OCCO)c1ccccc1,103%
10,COc1ccc(-c2nc3sccn3c2/C=C/C(=O)c2cc(OC)c(OC)c(OC)c2)cc1OC,9.65% (active)
11,Cc1nc(NN)c([N+](=O)[O-])c(NN)n1,111%
12,COc1cc(/C=C2\C(=O)N(c3c(Cl)cccc3Cl)c3ccccc32)cc(OC)c1O,2.06% (active)
13,COc1cc(C2C3=C(COC3=O)N(CCO)c3cc4c(cc32)OCO4)cc(OC)c1O (stereo not given),40.1%
14,COc1ccccc1CNCCCCCCCCCCCCN1C(=O)c2ccc3c4c(ccc(c24)C1=O)C(=O)N(CCCCCCCCCCCCNCc1ccccc1OC)C3=O,56.4%
15,CCCCCCCCCCCCCCCC[N+]1(C)CCOCC1,-79% (active)
